Data as given in PubChem BioAssay (NCI).
Compounds without any hit were thinned out: in the full panel of roughly 83,000, 20% have a hit.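 96-well plates, one dose, 48 hours. Percent growth reported; active if below 10.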

How the values were obtained:
Test in all cases: NCI-60 one-dose screen, 48 h (100 = growth as untreated, 0 = no growth, -100 = all killed)
HCT-15 colon = conditions: 10 µM
HT29 colon = conditions: 10 µM
SNB-75 CNS = conditions: 10 µM
SNB-19 CNS = conditions: 10 µM
U251 CNS = conditions: 10 µM
PC-3 prostate = conditions: 10 µM
SK-MEL-5 melanoma = conditions: 10 µM
UACC-62 melanoma = conditions: 10 µM unless noted
LOX IMVI melanoma = conditions: 10 µM
SK-MEL-28 melanoma = conditions: 10 µM

Measured: growth

Cc1cc(OCCO)cc(C)c1Cl
inactive: HCT-15 colon 97.6% | HT29 colon 113% | SNB-75 CNS 124% | SNB-19 CNS 106% | U251 CNS 110% | PC-3 prostate 97.2% | SK-MEL-5 melanoma 112% | UACC-62 melanoma 95.7% | LOX IMVI melanoma 98% | SK-MEL-28 melanoma 118%

CC1=CC(=O)c2ccccc2C1=O
inactive: HCT-15 colon 102% | HT29 colon 112% | SNB-75 CNS 90.9% | SNB-19 CNS 101% | U251 CNS 101% | PC-3 prostate 108% | SK-MEL-5 melanoma 103% | UACC-62 melanoma 100% | LOX IMVI melanoma 96.5% | SK-MEL-28 melanoma 116%

Cc1c(O)cccc1O
inactive: HCT-15 colon 116% | HT29 colon 106% | SNB-75 CNS 99.1% | SNB-19 CNS 97.6% | U251 CNS 98.7% | PC-3 prostate 96.9% | SK-MEL-5 melanoma 106% | UACC-62 melanoma 94.9% | LOX IMVI melanoma 106% | SK-MEL-28 melanoma 122%

Nc1ccccc1C(=O)Nc1ccc(Cl)cc1Cl
inactive: HCT-15 colon 101% | HT29 colon 93.2% | SNB-75 CNS 67.7% | SNB-19 CNS 96.1% | U251 CNS 102% | PC-3 prostate 78.8% | SK-MEL-5 melanoma 107% | UACC-62 melanoma 88.7% | LOX IMVI melanoma 87.9% | SK-MEL-28 melanoma 100%

CCCCN(CCCC)CCCO
inactive: HCT-15 colon 100% | HT29 colon 126% | SNB-75 CNS 86.7% | SNB-19 CNS 112% | U251 CNS 116% | PC-3 prostate 180% | SK-MEL-5 melanoma 104% | UACC-62 melanoma 106% | LOX IMVI melanoma 101% | SK-MEL-28 melanoma 110%

NC(N)=Nc1cc2ccccc2c2ccccc12
inactive: HCT-15 colon 85.7% | HT29 colon 65.3% | SNB-75 CNS 57% | SNB-19 CNS 82.2% | U251 CNS 79.4% | PC-3 prostate 61.5% | SK-MEL-5 melanoma 85.9% | UACC-62 melanoma 75% | LOX IMVI melanoma 74.9% | SK-MEL-28 melanoma 88.3%

CN(C)C(=O)Oc1cccc([N+](C)(C)C)c1
inactive: HCT-15 colon 95.6% | HT29 colon 115% | SNB-75 CNS 85.1% | SNB-19 CNS 105% | U251 CNS 97.9% | PC-3 prostate 98.5% | SK-MEL-5 melanoma 94.9% | UACC-62 melanoma 104% | LOX IMVI melanoma 105% | SK-MEL-28 melanoma 108%

Nc1ccc(N=Nc2ccc(O)cc2)c(N)n1
inactive: HCT-15 colon 64.5% | HT29 colon 103% | SNB-75 CNS 82.5% | SNB-19 CNS 98.1% | U251 CNS 76.6% | PC-3 prostate 60.7% | SK-MEL-5 melanoma 73.3% | UACC-62 melanoma 41% | LOX IMVI melanoma 79.4% | SK-MEL-28 melanoma 89.2%

CC1CCC2C(C)(C)C3CC12CC1OC13C (stereo not given)
inactive: HCT-15 colon 97.7% | HT29 colon 107% | SNB-75 CNS 97.5% | SNB-19 CNS 102% | U251 CNS 102% | PC-3 prostate 99.5% | SK-MEL-5 melanoma 96.9% | UACC-62 melanoma 103% | LOX IMVI melanoma 98.3% | SK-MEL-28 melanoma 103%

O=C1C=CC2=C3c4cc(O)c(O)cc4CC3(O)COC2=C1O (stereo not given)
inactive: HCT-15 colon 105% | HT29 colon 100% | SNB-75 CNS 88% | SNB-19 CNS 104% | U251 CNS 105% | PC-3 prostate 93.7% | SK-MEL-5 melanoma 138% | UACC-62 melanoma 98.1% | LOX IMVI melanoma 99.2% | SK-MEL-28 melanoma 119%

C/C(=N/NC(N)=O)c1ccco1
inactive: HCT-15 colon 102% | HT29 colon 99.5% | SNB-75 CNS 91.5% | SNB-19 CNS 101% | U251 CNS 96.8% | PC-3 prostate 76.3% | SK-MEL-5 melanoma 105% | UACC-62 melanoma 102% | LOX IMVI melanoma 95.4% | SK-MEL-28 melanoma 117%

NC(C(=O)O)C(O)c1ccco1 (stereo not given)
inactive: HCT-15 colon 99.1% | HT29 colon 120% | SNB-75 CNS 106% | SNB-19 CNS 114% | U251 CNS 102% | PC-3 prostate 96% | SK-MEL-5 melanoma 104% | UACC-62 melanoma 113% | LOX IMVI melanoma 103% | SK-MEL-28 melanoma 107%

Nc1ccc(NC(=O)c2cccc(N)c2)cc1
inactive: HCT-15 colon 101% | HT29 colon 105% | SNB-75 CNS 91.3% | SNB-19 CNS 94.8% | U251 CNS 96.2% | PC-3 prostate 82.9% | SK-MEL-5 melanoma 103% | UACC-62 melanoma 96.5% | LOX IMVI melanoma 89.9% | SK-MEL-28 melanoma 104%

CC1CCC(C(=O)O)N1 (stereo not given)
inactive: HCT-15 colon 110% | HT29 colon 94.1% | SNB-75 CNS 83.3% | SNB-19 CNS 102% | U251 CNS 96% | PC-3 prostate 99.2% | SK-MEL-5 melanoma 102% | UACC-62 melanoma 98.1% | LOX IMVI melanoma 99.2% | SK-MEL-28 melanoma 95.4%

CC1(C(=O)O)NC(C(=O)O)Cc2c1[nH]c1ccccc21 (stereo not given)
inactive: HCT-15 colon 110% | HT29 colon 109% | SNB-75 CNS 88.8% | SNB-19 CNS 108% | U251 CNS 102% | PC-3 prostate 87.4% | SK-MEL-5 melanoma 104% | UACC-62 melanoma 100% | LOX IMVI melanoma 101% | SK-MEL-28 melanoma 103%
